# Screening data from PubChem.
# Only some compounds are listed: those with a hit (about 1.5% of all), similar ones and a draw of the others.
# PV pol inh: inhibitors of poliovirus RNA polymerase binding and polymerization; P03300; poliovirus polymerase elongation, fluorescence polarization; hits give low values; % elongation, % (compound at 16.7 µg/mL); actives 0.66% (n = 150,000); in the data active means % elongation below about 90%
# Mtb MenB inh: Mtb MenB enzyme inhibition | actives 0.43% (n = 100,000) | MenB enzyme assay, absorbance read-out | inhibition, % (no concentration beside the values); in the data active means inhibition above about 21%, passing the limit was not always enough
# Mtb MbtI inh: blocks the Mycobacterium tuberculosis siderophore enzyme MbtI. P9WFX0. purified MbtI enzyme, fluorescence intensity read-out. inhibition, % (no concentration beside the values). actives 0.89% (n = 100,000); in the data active means inhibition mostly above about 56%, no sharp cut-off; inactive means mostly below about 77%
# Target sequence (P9WFX0 whole entry, looked up): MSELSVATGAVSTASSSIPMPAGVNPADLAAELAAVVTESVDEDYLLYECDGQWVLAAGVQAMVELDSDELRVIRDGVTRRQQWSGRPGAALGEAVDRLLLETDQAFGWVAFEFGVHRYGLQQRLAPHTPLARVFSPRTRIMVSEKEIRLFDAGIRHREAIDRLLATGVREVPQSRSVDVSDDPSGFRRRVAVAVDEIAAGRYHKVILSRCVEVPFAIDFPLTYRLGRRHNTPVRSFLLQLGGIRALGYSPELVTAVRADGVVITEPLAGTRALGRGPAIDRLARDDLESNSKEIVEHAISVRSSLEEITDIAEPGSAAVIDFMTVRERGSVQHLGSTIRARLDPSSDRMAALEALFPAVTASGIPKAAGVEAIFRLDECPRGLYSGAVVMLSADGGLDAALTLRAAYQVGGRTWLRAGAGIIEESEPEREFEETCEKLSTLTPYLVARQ
# Numbers without * were called inactive; i = inactive; nt = no result given; ! = not confirmed by another sample.
SMILES,PV pol inh,Mtb MenB inh,Mtb MbtI inh
O=C1N/C(=C\c2ccccc2Cl)C(=O)N1Cc1ccc(Cl)cc1,101,-20,-7
CCN1CCCC1CNc1cc(C)c2ccc(C)cc2n1 (stereo not given),88*,-20,4
NC(=O)CCSc1n[nH]c(=S)s1,101,-7,56
CNC(=O)c1ccccc1-c1nc(-c2ccccc2OC)no1,101,-20,-5
CCN1CCN(C(=O)c2ccccc2SC)CC1,100,1,-16
O=C(CSc1nc2ccccc2nc1Cc1ccccc1)Nc1ccc2c(c1)OCO2,105,nt,nt
Cn1ccnc1S/C=C/C(=O)c1ccc(Cl)cc1,99,5,59*
CCN1CCN(C(=O)c2ccc(Cl)nc2)CC1,103,nt,-9
COc1cc(OC)cc(C(=O)Nc2cc(NC(=O)c3ccco3)ccc2OC)c1,99,48*,9
O=C1CC(Sc2ccccc2)C(=O)N1c1ccccc1 (stereo not given),103,2,64*
O=C(O)CSCC(=O)Nc1cccc2ccccc12,100,36*,11
CN1CCN(C(=S)NC(CC(=O)c2ccccc2)c2ccccc2)CC1 (stereo not given),102,-17,nt
O=C(COC(=O)c1ccco1)NCC1CCCO1 (stereo not given),99,35*,-3
O=C(c1cnn(C(=O)CSc2nc3ccccc3o2)c1)c1ccccc1O,106,-3,-7
CC(=O)Nc1ccc(S(=O)(=O)NC2=NCN(C3CCN(Cc4ccccc4)CC3)CN2)cc1,102,-58,-3
O=C(/C=C/c1ccccc1)Nc1ncn[nH]1,103,-60,-30
Cc1ccc(-n2c(C)cc(=O)cc2C)cc1,nt,-7,-3
CCOc1cc(/C=C(/C#N)c2cccc(Br)c2)ccc1OCc1ccc(C(=O)O)o1,100,2,-6
Cc1ccc(-c2nnc(SCCC(=O)N3CCOCC3)o2)cc1,99,28*,10
Cc1ccc(CC(=O)Nc2ccc3c(c2)N(C)C(=O)c2ccccc2S3)cc1,70*,nt,nt
O=C(COc1ccc(F)cc1)N/N=C1\CCS(=O)(=O)c2ccc(F)cc21,103,-7,2
NNC(=O)CSC(=S)N1CCCC1,104,-64,20
Cc1ccc2cccc(NC(=O)c3ccc(-c4ccc(Cl)cc4Cl)o3)c2n1,105,nt,nt
O=C(COC(=O)Cc1cccs1)NCc1ccc2c(c1)OCO2,102,-28,9
O=C(CN1CCN(CC(=O)Nc2ccccc2F)CC1)Nc1ccc(F)cc1,100,-5,-12
SMILES,PV pol inh,Mtb MenB inh,Mtb MbtI inh
O=C(CC1(c2ccc(Cl)cc2)C(=O)c2ccccc2C1=O)N1CCOCC1,104,-35,-8
Nc1ccccc1C(=O)c1ccccc1C(=O)O,107,-26,nt
CC1=NN(c2ccccc2)C(=O)/C1=C\c1ccc(N)cc1,99,-95,11
Cc1nc(C(F)(F)F)ccc1C(=O)NCC(O)c1ccccc1 (stereo not given),88*,-2,-15
CCOC(=O)c1cnn(C(=O)COc2ccc(C)c3c2CCC3)c1N,106,-8,-5
CS(=O)(=O)Nc1ccc(/C(N)=N/OC(=O)c2ccc(Cl)cc2)cc1,102,-20,-3
COc1cccc(CNc2cccc3cccnc23)c1O,104,-56,-3
O=c1c2ccccc2nnn1CSc1nc2ccccc2c(=O)n1CC1CCCO1 (stereo not given),102,10,20
C=CCn1c(NC(=O)c2ccccc2)c(C(=O)OCC)sc1=S,96,-137,78*
O=C(N=Nc1c(O)[nH]c2cc3c(cc12)OCCCO3)C1CCCCC1,99,-5,3
CCN(CC)C(=S)Nc1ccc(Cl)c(Cl)c1,103,-18,1
CCC(=O)Nc1nc2ccccc2s1,nt,nt,8
CCn1c(SCCC#N)nnc1-c1ccncc1,102,31*,2
CC(C)Nc1nc(-c2cccs2)cc(C(F)(F)F)c1C#N,104,-12,-16
O=c1nc2ccccn2c2c1c(=O)[nH]c1ccccc12,102,62*,3
CCOC(=O)c1cc(-c2ccco2)nc2c1c(C)nn2-c1ccccc1,113,-24,6
Cc1cc(C)nc(SCCN(C)C)n1,nt,nt,-5
Cc1cc(=O)oc2c1c(C)nn2C,104,-7,8
Cc1cc2c(n1-c1ccc(C(=O)NCc3cccs3)cc1)CCC(C)C2 (stereo not given),105,-13,-11
Cc1c(C(=O)O)sc(=S)n1-c1ccccc1,100,0,17
CC(=O)NCCC(=O)Oc1c(C)ccc(C)c1C,107,9,-24
COc1ccc(-c2cnn(-c3ccccc3)c2N)cc1OC,101,10,6
Cc1cc(SCC(=O)Nc2ccccc2)c2ccccc2n1,89*,-31,nt
C=CC(=O)Nc1ccc(OC(F)(F)F)cc1,102,-23,1
c1ccc(CN2CCN(Cc3ccc4c(c3)OCCO4)CC2)cc1,100,8,-2
SMILES,PV pol inh,Mtb MenB inh,Mtb MbtI inh
O=C(O)CC1C(=O)NC(=Nc2ccccc2)N1c1ccccc1 (stereo not given),102,-24,-9
Cc1cc(C(C#N)c2nc3ccccc3o2)nc(N2CCOCC2)n1 (stereo not given),101,-33,-20
CN1CCC(=NNC(N)=S)CC1,106,-42,-7
CCN(Cc1ccncc1)Cn1c(=S)oc2ccccc21,102,-7,75*
COc1ccccc1-n1nnc(C(=O)Nc2nccs2)c1C,101,3,6
CC(C)(C)/C(O)=C/c1nc2ccccc2oc1=O,97,64*,-2
NN=C(c1ccccc1)c1ccccc1,101,1,19
CCCCNS(=O)(=O)c1ccc2[nH]c(=S)[nH]c2c1,88*,-23,87
Cc1cc2n(n1)CCCN2C(=O)CCC(=O)N1CCCCCC1,103,14,-2
N#Cc1ccccc1OCC(=O)c1cccs1,103,-184,13
CC1CCN(c2c(N)cccc2Cl)CC1,100,2,nt
CCOC(=O)c1ccc(NC(=O)c2cnc3c(-c4ccc(F)cc4)c(C)nn3c2C)cc1,51*,nt,nt
CCCc1cc(C(=O)OC)c(NC(=O)CCCC(=O)O)s1,101,-4,26
O=C(O)c1cc(-c2ccco2)nc2ccc(Br)cc12,73*,0,nt
N#Cc1ccc(C(=O)OC2CCCCC2=O)cc1 (stereo not given),102,1,11
CCNS(=O)(=O)c1ccc(S(=O)(=O)N(Cc2ccccn2)C2CCCCC2)cc1,105,-24,-13
Cn1ncc(C(C#N)c2nc3ccccc3s2)c(Cl)c1=O (stereo not given),140,-266,57*
Cc1cccc(C(=O)NCc2n[nH]c(=S)n2-c2ccccc2)c1,102,2,58*
CN1CCN(C(=O)Cn2c(-c3cccs3)cc3ccccc32)CC1,108,nt,nt
Brc1ccccc1C=Nc1cccc2cnccc12,81*,nt,3
O=C(NC(=S)NCc1ccccc1)C1CCCC1,99,-24,76*
Cc1ccc(CNC(=O)CN2NS(=O)(=O)c3ccccc3C2=O)cc1,100,-8,91*
O=C(CSc1nnc(-c2ccc3c(=O)n4c(nc3c2)CCCCC4)o1)c1c[nH]c2ccccc12,105,-7,29
Cc1cc(C)c2c(=O)n(-c3ccccc3)[nH]c2n1,101,-49,52*
